The results in this text go back to PubChem BioAssay (NCI).

About 83,000 compounds went through this panel and 20% of them were active in at least one assay; those are over-represented in the sample as a whole.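 Single-dose data. Exposure time 48 hours. Values below 10 considered active.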 Unmarked numbers belong to inactive results. Active and inactive are the calls of the source.

This test relates to HL-60(TB) leukemia. The test is described as follows: NCI-60 one-dose screen, 48 h (100 = growth as untreated, 0 = no growth, -100 = all killed). Particulars: 10 µM unless noted.
Consider `CCN(CC)c1ccc(/C=C/C2=[N+](C)c3ccccc3C2(C)C)c(C)c1`, for which the growth was -34.7% (active). As to `COc1cc(/C=N/NC(=O)c2ccccc2Nc2ccnc(C(F)(F)F)c2)ccc1O`, the growth was 14%. `C=C(C)[C@@H]1CC[C@]2(C(=O)N3CCN(C)CC3)CC[C@]3(C)[C@H](CC[C@@H]4[C@@]5(C)CC[C@H](OC(=O)c6ccccc6C(=O)O)C(C)(C)[C@@H]5CC[C@]43C)[C@@H]12`: the growth was 106%. In the case of `FC(F)(F)c1cc(Nc2ccc3c(OCCCN4CCOCC4)cccc3n2)ccc1Cl`, the growth is 63.3%. Turning to `CCCCCCCCCCCC(c1ccccc1)[N+](C)(C)C` (stereo unspecified), the growth is -30.5% (active). In the case of `COc1cc(OC)c2c(c1Cl)O[C@]1(C2=O)C(OCc2ccccc2)=CC(=O)C[C@H]1C` it was -12% (active). On to `COc1c(Cl)cc(Cl)cc1Cl`, for which the growth was 98.7%.

Turning to `COCCOCCOCc1n(Cc2ccc3ccccc3c2)c2ccccc2[n+]1Cc1ccc2ccccc2c1`, the growth was -53.5% (active).

For the compound `CCC1(CC)NC(=O)c2c(c3ccc(Cl)c(Cl)c3n2C)C1C#N` (stereo unspecified), the growth is 91.3%. For the compound `CCN1C(=O)N(CC)C2C1NN=c1s/c(=C\c3ccc[nH]3)c(=O)n12` (stereo unspecified), the growth was -48% (active). The figure for `O=C(OC12CC3CC(CC(C3)C1)C2)c1ccc(NCc2cc(O)ccc2O)cc1` is -52.6% (active); for `COc1cc2ncnc3c2cc1OCCCCCN(C)Cc1ccc(Br)cc1N3` it is 33.7%; for `O=C(Nc1ccc(N=Cc2ccccc2O)cc1)NC1C=c2ccccc2=CC1` (stereo unspecified) it is 79.4%.

Turning to `Cc1cccc(C)c1NC(=O)CSC(=S)N1CCN(CCOCCO)CC1`, the growth is 88.7%. With `Cc1nc2ccccc2c(/C=C/c2ccc(Cl)cc2)c1C(=O)/C=C/c1cccs1`, the growth is 59.5%. In the case of `COc1cc(-c2cccc([N+](=O)[O-])c2)c(-c2nc(-c3ccccc3)c(-c3ccccc3)n2C2CC2)cc1OC`, the growth is 9.63% (active). As for `COc1cc2c(cc1O)CC[C@@H]1[C@@H]2CC[C@]2(C)[C@@H](NCCN(C)C)CC[C@@H]12`, the growth is -67.7% (active). With `O=c1oc2ccc(I)cc2c(=O)n1-c1ccc(Br)cc1F`, the growth is -27.8% (active). With `COc1cc2c(c(OC)c1OC)C(=O)CC(c1cccc(C(=O)Nc3ccc(Br)cc3)c1)O2` (stereo unspecified), the growth was 13.8%. Regarding `CC(C)(O)c1cn(CCCCN2C(=O)C(=O)c3ccccc32)nn1`, the growth is 97.8%. The figure for `Cc1ccc(Nc2cc(C)nc(NCCCNc3ccnc4cc(Cl)ccc34)n2)cc1` is -73% (active); for `COc1cccc(-c2nc3sccn3c2-c2ccnc(NCCNS(=O)(=O)c3c(Cl)cccc3Cl)c2)c1` it is 25.9%. In the case of `O=C1CC(c2ccc3c(c2)OCO3)Nc2ccccc21` (stereo unspecified) it was 0.897% (active); in that of `O=C(CCCCCCN1CC(=O)N2[C@@H](c3ccc(Cl)cc3)c3[nH]c4ccccc4c3C[C@H]2C1=O)NO`, 46.8%; in that of `C=C1C(=O)O[C@H]2[C@H]1CC/C(Cn1cc(-c3ccc(F)cc3)nn1)=C\CC[C@@]1(C)O[C@@H]21`, -18.8% (active). The figure for `O=c1[nH]c2cc(O)ccc2n2cc3c(F)cccc3c12` is 25.5%; for `C#CCNC(=O)[C@]1(C)CC[C@]2(C)CC[C@@H]3C(=CC[C@H]4[C@@]3(C)CC[C@H]3C(C)(C)C(=O)CC[C@]43C)[C@@H]2C1` it is 56.2%. Turning to `COc1cc2c(cc1-c1c(C)noc1C)ncc1nc(C3CCC(F)(F)CC3)n([C@H](C)COC(F)F)c12`, the growth was 23.5%. On to `COc1cc(-c2nc3ccccc3[nH]2)ccc1OCc1nnc(-c2ccc(Br)cc2)o1`, for which the growth is 84.2%. On to `Cc1ccc(-c2nc3nc(-c4ccc(Br)cc4)nc(N4CCCNCC4)c3o2)cc1`, for which the growth was -47.3% (active). In the case of `Cc1cc2c(cc1C)NC1=C(N2)OC(c2c3ccccc3cc3ccccc23)C1=O` (stereo unspecified) it was 2.98% (active); in that of `CN(C)c1ccc(C(=O)c2ccc(N(C)C)c(N)c2)cc1N`, 7.38% (active). The figure for `FC(F)(F)c1cc(CNc2nc(Cl)ncc2Br)cc(C(F)(F)F)c1` is 85.2%. Turning to `Cn1cc(-c2ccc3c(c2)ncn3-c2ccc(CC(=O)Nc3cc(C(C)(C)C)on3)cc2)cn1`, the growth is 67.4%. As for `NC1(N)C=CC2=C(C=C1)C1(N)C3=C(C=CC(N)(N)C=C3)N2C2(N)C3=C(C=CC(N)(N)C=C3)N1C1=C2C=CC(N)(N)C=C1`, the growth is -2.73% (active).

Turning to `COc1ccc(Cn2cc3c(c2-c2cc(OC)c(OC)c(OC)c2)CCc2cnoc2-3)cc1N`, the growth is 5.54% (active).
